In PubChem BioAssay (NCI):
This is part of a sample that, as a whole, favours compounds with a hit. Of some 83,000 tested, about 20% had one in any assay.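 Single-concentration screen, 48 h exposure, 96-well plates. Endpoint: percent growth. Below 10 = active.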 The source made the active and inactive calls.

Key:
Assay in all cases: NCI-60 one-dose screen, 48 h (100 = growth as untreated, 0 = no growth, -100 = all killed)
Conditions in all cases: 10 µM unless noted
[1] = tested on: NCI-H23 lung
[2] = tested on: NCI-H226 lung
[3] = tested on: NCI-H322M lung
[4] = tested on: HOP-62 NSCLC
[5] = tested on: NCI-H460 lung
[6] = tested on: HOP-92 NSCLC
[7] = tested on: NCI-H522 lung
[8] = tested on: A549/ATCC NSCLC
[9] = tested on: 786-0 renal
[10] = tested on: COLO 205 colon
[11] = tested on: DU-145 prostate
[12] = tested on: K-562 leukemia
[13] = tested on: MALME-3M melanoma
[14] = tested on: MDA-MB-231 breast
[15] = tested on: RXF 393 renal
[16] = tested on: SF-268 CNS
[17] = tested on: SF-295 CNS
[18] = tested on: SF-539 CNS
[19] = tested on: UACC-257 melanoma
[20] = tested on: M14 melanoma

Row | Structure (SMILES) | growth [1] | growth [2] | growth [3] | growth [4] | growth [5] | growth [6] | growth [7] | growth [8] | growth [9] | growth [10] | growth [11] | growth [12] | growth [13] | growth [14] | growth [15] | growth [16] | growth [17] | growth [18] | growth [19] | growth [20]
1 | C=CC(=O)Nc1cc2c(Nc3ccc(F)c(Cl)c3)ncnc2cc1OCCCN1CCOCC1 | -54.4% (active) | 40.2% (inactive) | -15.2% (active) | 12.1% (inactive) | 31.2% (inactive) | -51.7% (active) | -74.6% (active) | 22.9% (inactive) | 2.4% (active) | 8.89% (active) | 14.9% (inactive) | 2.24% (active) | 27.3% (inactive) | 0.732% (active) | -53.1% (active) | -5.09% (active) | 53.4% (inactive) | -24.4% (active) | 35.1% (inactive) | -62.3% (active)
2 | Ic1ccccc1-c1ccccc1 | 102% (inactive) | 106% (inactive) | 114% (inactive) | 100% (inactive) | 100% (inactive) | 87.3% (inactive) | 94.9% (inactive) | 87.9% (inactive) | 108% (inactive) | 96.4% (inactive) | 114% (inactive) | 104% (inactive) | 95% (inactive) | 102% (inactive) | 105% (inactive) | 105% (inactive) | 122% (inactive) | 108% (inactive) | 99% (inactive) | 103% (inactive)
3 | Cc1nc2cc(-c3nn(C(C)C)c4ncnc(N)c34)ccc2o1 | -0.166% (active) | -20.5% (active) | -23.2% (active) | -36.3% (active) | 3.28% (active) | -40.4% (active) | -11.5% (active) | -29.2% (active) | -29.5% (active) | -24.9% (active) | 1.98% (active) | 10.4% (inactive) | -38.7% (active) | -9.12% (active) | -54.3% (active) | 4.35% (active) | -53.9% (active) | -61.7% (active) | -45.3% (active) | -7.38% (active)
4 | c1cn2cc(-c3ccc4cn[nH]c4c3)nc(Nc3ccc(N4CCOCC4)cc3)c2n1 | 64.8% (inactive) | 20.8% (inactive) | 70% (inactive) | 9.23% (active) | 41.7% (inactive) | 39.2% (inactive) | 24.4% (inactive) | 45% (inactive) | 59.2% (inactive) | 61.3% (inactive) | 53.3% (inactive) | 65.9% (inactive) | 74.8% (inactive) | 55.1% (inactive) | 12.4% (inactive) | 34.9% (inactive) | 66.4% (inactive) | 46.9% (inactive) | 62.6% (inactive) | 55.1% (inactive)
5 | COc1cc(Nc2ncc(F)c(Nc3ccc4c(n3)N(COP(=O)(O)O)C(=O)C(C)(C)O4)n2)cc(OC)c1OC | 29.7% (inactive) | -14.6% (active) | 20.6% (inactive) | 2.67% (active) | 25.4% (inactive) | -39.5% (active) | -28.5% (active) | 0.294% (active) | -23.8% (active) | -22.8% (active) | 30.9% (inactive) | 32.3% (inactive) | 53.1% (inactive) | 15.9% (inactive) | -79.9% (active) | 7.3% (active) | 15.5% (inactive) | -70.1% (active) | 66.2% (inactive) | 39% (inactive)
6 | COc1ccc(-c2cnc(-c3ccc(Cl)cc3)[nH]2)cc1OC | 99.2% (inactive) | 88.3% (inactive) | 120% (inactive) | 94.3% (inactive) | 100% (inactive) | 25.8% (inactive) | 105% (inactive) | 105% (inactive) | 100% (inactive) | 98.7% (inactive) | 78.7% (inactive) | 115% (inactive) | 155% (inactive) | 78.6% (inactive) | 91.6% (inactive) | 78% (inactive) | 111% (inactive) | 95.6% (inactive) | 119% (inactive) | 115% (inactive)
7 | COC(=O)Nc1nc2ccc(C(=O)c3ccc(N(C)C4COC4)cc3)cc2[nH]1 | 30.5% (inactive) | 67.2% (inactive) | 48.3% (inactive) | 10.2% (inactive) | 3.28% (active) | 46.8% (inactive) | -31.5% (active) | 14.9% (inactive) | 27.8% (inactive) | -38.8% (active) | 12.7% (inactive) | 7.83% (active) | 53.8% (inactive) | 37.8% (inactive) | 22.1% (inactive) | 41.5% (inactive) | 13.3% (inactive) | -7% (active) | 44.4% (inactive) | 3.69% (active)
8 | CC(C)(O)CC(=O)NCCn1ccc2ncnc(Nc3ccc(Oc4cccc(C(F)(F)F)c4)c(Cl)c3)c21 | 20% (inactive) | 26.1% (inactive) | -2.67% (active) | -12.2% (active) | 11.1% (inactive) | -23.1% (active) | -20.4% (active) | 1.14% (active) | 22.6% (inactive) | -67.4% (active) | 27.4% (inactive) | 4.49% (active) | -8.01% (active) | 11.9% (inactive) | 3.66% (active) | 29.3% (inactive) | 31% (inactive) | 8.28% (active) | -26.8% (active) | -1.37% (active)
9 | CC1=CC2c3oc(-c4ccccc4)c(C(=O)c4ccccc4)c3CNC2C=C1 (stereo not given) | 95% (inactive) | 83.8% (inactive) | 94.6% (inactive) | 74.5% (inactive) | 100% (inactive) | 97.5% (inactive) | 57.7% (inactive) | 74.2% (inactive) | 111% (inactive) | 109% (inactive) | 112% (inactive) | 95.8% (inactive) | 98.8% (inactive) | 88.4% (inactive) | 94.2% (inactive) | 97.9% (inactive) | 95.9% (inactive) | 109% (inactive) | 70.6% (inactive) | 96.1% (inactive)
10 | CCOc1cccc(/C=N/NC(=O)c2ccccc2Nc2ccnc(C(F)(F)F)c2)c1O | 21.6% (inactive) | -15.2% (active) | 22.2% (inactive) | -7.4% (active) | -8.7% (active) | 25.2% (inactive) | 16.6% (inactive) | 15% (inactive) | 3.64% (active) | 9.3% (active) | 26.2% (inactive) | 15.5% (inactive) | 18.1% (inactive) | 47% (inactive) | 23.9% (inactive) | 13% (inactive) | 17.7% (inactive) | 0.222% (active) | 10.2% (inactive) | -29.2% (active)
11 | C1=C\COCc2cc(ccc2OCCN2CCCC2)Nc2nccc(n2)-c2cccc(c2)COC/1 | -17.3% (active) | -64.9% (active) | -8.53% (active) | -18.1% (active) | -34.5% (active) | -0.764% (active) | -58.1% (active) | -17.3% (active) | 1.51% (active) | -82% (active) | 13.7% (inactive) | 1.93% (active) | -79.3% (active) | -1.88% (active) | -74.8% (active) | -0.949% (active) | -33.8% (active) | -83.7% (active) | -75.1% (active) | -59.4% (active)
12 | N#CCNC(=O)c1ccc(-c2ccnc(Nc3ccc(N4CCOCC4)cc3)n2)cc1 | 29.6% (inactive) | -3.52% (active) | 39.2% (inactive) | 4.27% (active) | 6.81% (active) | 46.9% (inactive) | 4.57% (active) | 13.4% (inactive) | 4.83% (active) | 2.5% (active) | 18.6% (inactive) | 26.9% (inactive) | 33.2% (inactive) | 19.8% (inactive) | -62.8% (active) | 22.1% (inactive) | 49.5% (inactive) | -9.39% (active) | 31.1% (inactive) | 44% (inactive)
13 | O=C(NC1CCNCC1)c1[nH]ncc1NC(=O)c1c(Cl)cccc1Cl | -12.1% (active) | 0.903% (active) | 5.64% (active) | -18.5% (active) | 8.4% (active) | -6.06% (active) | -23% (active) | 8.09% (active) | 2.33% (active) | -35.9% (active) | 12.3% (inactive) | 5.78% (active) | -38.8% (active) | 1.88% (active) | -50% (active) | 9.79% (active) | 8.53% (active) | -41.9% (active) | -6.15% (active) | 9.93% (active)
14 | Cn1cc(-c2ncnc3ccc(-c4cnc(Cl)c(NS(C)(=O)=O)c4)cc23)c2ccccc21 | 29.7% (inactive) | 16.4% (inactive) | 0.878% (active) | 16.2% (inactive) | 8.88% (active) | -8.63% (active) | 17% (inactive) | 6.57% (active) | 12% (inactive) | 16.4% (inactive) | 25.2% (inactive) | 48.4% (inactive) | -13.6% (active) | 27.9% (inactive) | -26.7% (active) | 27.5% (inactive) | -9.66% (active) | -11.1% (active) | 5.53% (active) | 9.65% (active)
15 | Cc1nc(NC(=O)N2CCC[C@H]2C(N)=O)sc1-c1ccnc(C(C)(C)C(F)(F)F)c1 | 57.9% (inactive) | 71% (inactive) | 6.7% (active) | 49.4% (inactive) | 24% (inactive) | -4.57% (active) | 33.6% (inactive) | 21% (inactive) | 59.5% (inactive) | 13.7% (inactive) | 34.1% (inactive) | 80.9% (inactive) | 43.8% (inactive) | 65.3% (inactive) | 25.6% (inactive) | 54.2% (inactive) | 32.8% (inactive) | 28.1% (inactive) | 40% (inactive) | 41.4% (inactive)
16 | CCn1c(-c2nonc2N)nc2c(C#CC(C)(C)O)ncc(OC[C@H]3CCCNC3)c21 | 78.7% (inactive) | 113% (inactive) | 75.2% (inactive) | 73% (inactive) | 56.6% (inactive) | 178% (inactive) | 12.7% (inactive) | 87.8% (inactive) | 26.7% (inactive) | 38.2% (inactive) | 64.4% (inactive) | 38.8% (inactive) | 84.2% (inactive) | 84.2% (inactive) | 5.93% (active) | 81% (inactive) | 41.4% (inactive) | 27.1% (inactive) | 130% (inactive) | 71% (inactive)
